Structures are written as SMILES. Compounds without any hit were thinned out: in the full panel of roughly 83,000, 20% have a hit.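 48-hour exposure, single concentration, 96-well plates; percent growth endpoint where 0 means no net growth. Active: below 10.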 A number with no mark means an inactive call. Calls of active or inactive are those of the source.

The test system of the test is HL-60(TB) leukemia. The test can be described thus: NCI-60 one-dose screen, 48 h (100 = growth as untreated, 0 = no growth, -100 = all killed). Particulars: 10 µM unless noted.
Turning to `NC(CS/C(Cl)=C/Cl)C(=O)O` (centres undefined), the growth is 86.9%.

With `COc1ccc(C2=C/C(=C\c3ccc(Cl)cc3)C(=O)NN2C(=S)NN)cc1`, the growth was 93.3%.

For the molecule `CC/C=C/[C@@H]1C=C[C@@H]2CCC[C@H]2[C@@H]1CC[C@H](O)[C@H](C)N`, the growth is -61.6% (active).

With `CCOC(=O)c1cc(C(=O)c2ccc(O)c(O)c2)n2ccc(-c3ccn4c(C(=O)c5ccc(O)c(O)c5)cc(C(=O)OCC)c4c3)cc12`, the growth was 73.8%.

Source of the values: PubChem BioAssay (NCI).
